Source: PubChem BioAssay (NCI)
Compounds without any hit were thinned out: in the full panel of roughly 79,000, 15% have a hit. Values without a mark were called inactive. Activity calls are given as the source filed them. No stated cut-off is given here; in the data, active means growth inhibition above about 70%; inactive means the rest.

What was measured:
[1] = NCI Yeast Anticancer Drug Screen. Data for the rad50 strain (AID 155);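 further: 0% = growth of vehicle-only cultures of the same strain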; conditions: S. cerevisiae rad50 strain growth inhibition, hits give high values
Method in brief: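 Readout: growth inhibition relative to vehicle-treated cultures. Compound exposure was carried out in a genetically defined yeast strain deficient in DNA damage repair.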

[2] = NCI Yeast Anticancer Drug Screen. Data for the mec2-1 strain (AID 157); conditions: S. cerevisiae mec2-1 strain, hits give high values
Method in brief: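 Each compound was tested on mec2-1 yeast, a strain altered in DNA damage repair or cell cycle control. Growth inhibition is reported relative to vehicle.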

[3] = NCI Yeast Anticancer Drug Screen. Data for the sgs1 mgt1 strain (AID 161);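 further: 0% = growth of cultures given vehicle only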; conditions: S. cerevisiae sgs1 mgt1 strain, hits give high values
Method in brief: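 Genetically altered yeast, compound exposure, growth inhibition relative to vehicle.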

[4] = NCI Yeast Anticancer Drug Screen. Data for the cln2 rad14 strain (AID 165);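 further: 0% = growth equal to vehicle treated cultures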; conditions: S. cerevisiae cln2 rad14 strain, hits give high values
Method in brief: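 Test compounds were added to cln2 rad14 yeast cultures; inhibition of growth was then determined by comparison with vehicle treatment.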

[5] = NCI Yeast Anticancer Drug Screen. Data for the bub3 strain (AID 167); conditions: S. cerevisiae bub3 mutant strain, hits give high values
Method in brief: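 Readout: yeast growth inhibition, expressed relative to vehicle-only wells. The test organism is a mutant strain from a panel with lesions in DNA repair or checkpoint genes.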

[6] = NCI Yeast Anticancer Drug Screen. Data for the mlh1 rad18 strain (AID 175); conditions: S. cerevisiae mlh1 rad18 strain growth inhibition, hits give high values
Method in brief: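 Inhibition values reflect reduced growth of mutant yeast versus vehicle-treated controls following compound exposure; the mutations affect DNA damage repair.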

[7] = at 5.0 µM (retest, dose inferred, filed as 0.5)
[8] = at 50.0 µM (retest, dose inferred, filed as 5.0)

| SMILES | growth inhibition [1, 7] | growth inhibition [1, 8] | growth inhibition ([1]; at 50.0 µM) | growth inhibition [2, 7] | growth inhibition [2, 8] | growth inhibition ([2]; at 50.0 µM) | growth inhibition [3, 7] | growth inhibition [3, 8] | growth inhibition ([3]; at 50.0 µM) | growth inhibition [4, 7] | growth inhibition [4, 8] | growth inhibition ([4]; at 50.0 µM) | growth inhibition [5, 7] | growth inhibition [5, 8] | growth inhibition ([5]; at 50.0 µM) | growth inhibition [6, 7] | growth inhibition [6, 8] | growth inhibition ([6]; at 50.0 µM) |
| --- | --- | --- | --- | --- | --- | --- | --- | --- | --- | --- | --- | --- | --- | --- | --- | --- | --- | --- |
| O=c1[nH]c(C(F)(F)F)c(F)c(=O)[nH]1 | 0% | -2% | 69.3% | 3% | 1% | 93.5% (active) | 2% | 27% | 86.7% (active) | 3% | 5% | 94.1% (active) | -2% | -5% | 63.1% | -2% | -3% | 95% (active) |
| S=C(C(=S)N1CCOCC1)N1CCOCC1 | 14% | 16% | 0.05% | 12% | 16% | 26.1% | 19% | 27% | 12.8% | 15% | 12% | -16.8% | 22% | 23% | 11.8% | 16% | 16% | 7.95% |
| CC1(C)/C=C/C2=Nc3cc(Br)c(Br)c(Br)c3C23CC(=O)N3/C=C(\Cl)c2nc(Br)[nH]c21 (centres undefined) | 22% | 97% (active) | 92% (active) | 15% | 96% (active) | 93.8% (active) | 32% | 98% (active) | 93.8% (active) | 29% | 98% (active) | 91.7% (active) | 12% | 98% (active) | 93% (active) | -11% | 98% (active) | 92.5% (active) |
| Cc1ccc([P+](CCN2C(=O)c3ccccc3C2=O)(c2ccc(C)cc2)c2ccc(C)cc2)cc1 | 77% (active) | 98% (active) | 89.8% (active) | 72% (active) | 99% (active) | 90.3% (active) | 89% (active) | 99% (active) | 90.5% (active) | 71% (active) | 99% (active) | 87.9% (active) | 86% (active) | 99% (active) | 90.5% (active) | 64% | 98% (active) | 87.7% (active) |
| COc1ccc2c(c1)C1(C)CCCC(C)(C(=O)O)C1CC2 (centres undefined) | -8% | 99% (active) | 99.5% (active) | -7% | 99% (active) | 99.5% (active) | 1% | 99% (active) | 99.6% (active) | -103% | 99% (active) | 96.8% (active) | -8% | 93% (active) | 99% (active) | 2% | 98% (active) | 99.5% (active) |
| CC(=O)OCC1CC2OC2CC1C (centres undefined) | 1% | 2% | 70.1% (active) | 6% | -5% | 50.1% | 15% | 7% | 70.4% (active) | 34% | 9% | 68.1% | 27% | 19% | 75% (active) | -12% | -26% | 63% |
| COc1ccc(C2c3cc4c(cc3OC(O)C2C)OCO4)cc1 (centres undefined) | -3% | 69% | 96.8% (active) | -6% | 49% | 93.5% (active) | -2% | 78% (active) | 98.3% (active) | -2% | 42% | 95.3% (active) | -2% | 67% | 97% (active) | -1% | 74% (active) | 97.5% (active) |
| O=C1OC(=O)C2C1C1C(c3ccccc3)=C(c3ccccc3)C2(O)C2C(=O)OC(=O)C12 (centres undefined) | 25% | 25% | 76.2% (active) | 7% | 7% | 81% (active) | 16% | 16% | 69.7% | 17% | 17% | 52.5% | 4% | 4% | 74% (active) | 18% | 18% | 29.7% |
| O=C1c2ccccc2C(=O)c2c1cccc2[N+](=O)[O-] | 84% (active) | 90% (active) | 90.9% (active) | 67% | 86% (active) | 73% (active) | 80% (active) | 88% (active) | 86% (active) | 69% | 86% (active) | 85.2% (active) | 82% (active) | 88% (active) | 71.4% (active) | 85% (active) | 90% (active) | 83.8% (active) |
| Cc1c(O)c(Br)c(Br)c(Br)c1Br | 82% (active) | 94% (active) | 95.5% (active) | 78% (active) | 97% (active) | 87.1% (active) | 81% (active) | 96% (active) | 96.1% (active) | 93% (active) | 96% (active) | 94.7% (active) | 84% (active) | 96% (active) | 93% (active) | 87% (active) | 95% (active) | 94.1% (active) |
| O=C(Nc1cccc(NC(=O)c2cc(=O)c3ccccc3o2)n1)c1cc(=O)c2ccccc2o1 | 34% | 34% | 62.6% | 13% | 13% | 14.9% | -4% | -4% | 21.7% | 21% | 21% | 24.2% | 15% | 15% | 58.5% | 24% | 24% | 67.3% |
| OC(c1cc(-c2ccccc2)nc2c(Cl)cc(Cl)cc12)C1CCCCN1 (centres undefined) | 14% | 97% (active) | 99.5% (active) | 18% | 92% (active) | 99.6% (active) | 18% | 98% (active) | 99.1% (active) | 3% | 98% (active) | 98.3% (active) | 2% | 99% (active) | 97.5% (active) | 11% | 96% (active) | 98.8% (active) |
| O=C(CNCc1ccccc1)c1ccc(Cl)cc1 | -3% | -6% | 11.6% | -2% | 6% | 1.45% | -3% | 17% | 8.4% | -1% | -22% | 24.6% | -2% | 35% | -7.85% | -4% | 14% | 14.5% |
| C=CCOc1ccc(C2(c3ccc(OCC=C)cc3)C(=O)Nc3ccccc32)cc1 | 1% | 90% (active) | 84.1% (active) | -8% | 92% (active) | 86.8% (active) | 8% | 90% (active) | 89.2% (active) | 24% | 91% (active) | 86.5% (active) | 6% | 93% (active) | 87.9% (active) | 5% | 88% (active) | 86.6% (active) |
| Cc1cc(Br)ccc1NC(=O)/C=C/C(=O)O | -23% | -36% | 0.1% | -24% | -5% | 4.25% | -17% | -4% | 17.4% | 10% | 22% | 7.15% | -4% | -13% | 20.2% | 0% | -16% | 1.25% |
| COC(=S)S | 3% | 1% | 41.9% | -2% | 0% | 18.7% | 5% | 0% | -11.4% | -4% | -2% | -45.5% | -3% | -5% | 15.6% | 1% | 6% | -24.7% |
| Cc1ccc(-c2c3nc(c(-c4ccc(C)cc4)c4ccc([nH]4)c(-c4ccc(C)cc4)c4nc(c(-c5ccncc5)c5ccc2[nH]5)C=C4)C=C3)cc1.Cc1ccc(-c2c3nc(c(-c4ccc(C)cc4)c4ccc([nH]4)c(-c4ccc(C)cc4)c4nc(c(-c5ccncc5)c5ccc2[nH]5)C=C4)C=C3)cc1.O=S(=O)([O-])C(F)(F)F.[Pt+2].c1ccc([PH+](CCC[PH+](c2ccccc2)c2ccccc2)c2ccccc2)cc1 | 19% | 62% | 48.8% | 13% | 42% | 36.8% | 13% | 71% (active) | 50.4% | 3% | 45% | -44.6% | 10% | 63% | 38.8% | 14% | 60% | 68.5% |
| CN1C(Cl)=NS(=O)(=O)c2ccccc21 | 18% | 22% | -23% | 14% | 19% | -5.6% | 9% | 18% | -12.4% | 20% | 20% | -1.3% | 15% | 11% | 6.35% | 15% | 25% | 8.95% |
